# An excerpt weighted towards active compounds, which were near 10% of everything screened.
# FLuc inh: Firefly luciferase inhibition profiling of diverse chemical library using quantitative high-throughput screening | purified P. pyralis luciferase, luminescence, biochemical | 2.5% of 76,000 active | Potency, µM (titrated, usually from 115 µM), hits mostly inhibitors; also: nearly all actives have a fitted effect of over 65% in size
# Target sequence (P08659 whole entry, looked up): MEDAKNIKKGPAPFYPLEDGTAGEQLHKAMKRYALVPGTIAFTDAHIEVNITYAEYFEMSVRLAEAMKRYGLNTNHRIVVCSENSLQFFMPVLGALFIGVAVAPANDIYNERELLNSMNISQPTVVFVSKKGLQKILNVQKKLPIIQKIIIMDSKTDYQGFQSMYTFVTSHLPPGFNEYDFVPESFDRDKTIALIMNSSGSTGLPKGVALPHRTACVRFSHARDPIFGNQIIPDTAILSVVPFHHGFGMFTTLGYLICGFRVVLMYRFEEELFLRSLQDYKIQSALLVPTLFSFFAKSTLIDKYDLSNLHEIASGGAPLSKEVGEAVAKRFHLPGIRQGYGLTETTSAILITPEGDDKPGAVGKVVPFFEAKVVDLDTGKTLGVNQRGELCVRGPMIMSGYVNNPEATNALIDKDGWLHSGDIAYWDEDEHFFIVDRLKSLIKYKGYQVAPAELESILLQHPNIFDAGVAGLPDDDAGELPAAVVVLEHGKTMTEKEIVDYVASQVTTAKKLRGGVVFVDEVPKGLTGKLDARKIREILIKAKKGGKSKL
#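 Luminescence read by CCD imaging after purified firefly luciferase (10nM final) was added to substrate buffer holding 10uM D-luciferin and 10uM ATP, pH 7.5, pre-dosed with compound.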
# 3T3 cytotox: Cytotoxic Profiling in NIH 3T3 Cell Line of Diverse Libraries Using Quantitative High-Throughput Screening. 4.3% of 94,000 active. NIH 3T3 viability, CellTiter-Glo ATP luminescence, 48-72 h. Potency, µM (series often up to 96.7 µM), usual class: inhibitors; also: nearly all actives have a fitted effect of over 55% in size
#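 First NIH 3T3 cells are plated at 400 cells/well; next compound is pinned in; then plates incubate 48 or 72 hr at 37 °C; finally CellTiter-Glo is added and luminescence read after 10 min.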
# GPT2 inhibitor: Primary qHTS assay for inhibitors of Glutamate pyruvate transaminase 2 (GPT2) | Recombinant GPT2, coupled pyruvate oxidase/HRP Amplex Red fluorescence | Potency, µM (titrated, usually from 57.7 µM), most hits filed as inhibitors | 0.25% of 100,000 active | AID 1671188, 2021; also: nearly all actives have a fitted effect of over 60% in size
#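 GPT2 10ng/uL, a-KG 250uM, L-Ala 2mM, HEPES pH7.5 + 0.0001% Tween; 30 min RT. Then Amplex mix (PO/HRP/ThPP), 30 min RT dark, fluorescence. AOA 50uM used as positive control.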
# HEK cytotox: Cytotoxic Profiling in HEK 293 Cell Line of Diverse Libraries Using Quantitative High-Throughput Screening; Potency, µM (top dose mostly 115 µM), hits mostly inhibitors; 6.6% of 94,000 active; HEK 293 viability, ATP luminescence (CellTiter-Glo), 48-72 h; also: nearly all actives have a fitted effect of over 60% in size
#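 Viability of HEK 293 cells, plated at 250 cells/well, was judged by cellular ATP after compound treatment for 48 or 72 hr. Luminescence was imaged 10 min after CellTiter-Glo addition at room temperature.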
# hNpr1 antagonist: Natriuretic polypeptide receptor (hNpr1) antagonism - Primary qHTS; HEK293 hNpr1 GloSensor cGMP, ANP-stimulated luminescence; Potency, µM (doses to about 46.3 µM), usual class: inhibitors; 1.6% of 76,000 active; AID 1347048, 2019; calls by dose curve; also: nearly all actives have a fitted effect of over 60% in size
#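 Compound pre-incubated 30 min at room temperature on GloSensor-loaded HEK293 cells stably carrying hNpr1 and the pGS-40F cGMP biosensor. Stimulation uses hNppA at 0.1 nM final; luminescence is taken at baseline and 20 min post-agonist.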
# A number is an active result; – = inactive; ? = inconclusive; · = no result given; [ ] = dose if it differs, or a comment. Unless noted, calls follow the shape of the dose curve; as a rule, active = well fitted curve in the direction sought with a large enough effect; inconclusive = small, poorly fitted or top-dose-only effect, or another doubt; inactive = no such curve, though single readings can be large; an effect the other way counts as inactive or inconclusive.
SMILES,FLuc inh,3T3 cytotox,GPT2 inhibitor,HEK cytotox,hNpr1 antagonist
COc1cccc(CNC(=O)c2cc(-c3ccc(F)cc3)nc3c2cnn3C)c1,·,?,–,28.2µM,·
COc1ccc(F)cc1-c1ccc(CN2CCC(N[S+](=O)([O-])c3ccc(NC(C)=O)cc3)C2)cc1 (centres undefined),·,?,·,14µM,·
COc1ccc(-c2noc([C@@H]3CCCN3C(=O)c3ccc(Cl)cc3)n2)cc1OC,–,?,–,?,–
CC(C)Cn1c(=O)c(C(=O)N2CCN(C(=O)C3CC3)CC2)nc2cccnc21,·,–,–,–,·
CNC(=O)c1cc(C2CC2)nc2c1c(C1CCN([S+](=O)([O-])c3ccc(C)cc3)C1)nn2C (centres undefined),·,–,·,?,·
COc1ccc(-c2cccc(CN3CCCC(C)(NC(C)=O)C3)c2)cc1OC (centres undefined),–,?,–,?,–
COc1ccc(CNC(=O)Cn2cccc2-c2nc(-c3ccccc3)no2)cc1,–,–,–,?,–
Cc1ccc(C(=O)N2CCC3(CC2)CC(O)CCO3)cc1 (centres undefined),–,–,–,–,–
COc1ccc(CN2CCC(c3nn(Cc4ccccc4)c(=O)[nH]3)CC2)cc1,–,–,–,–,–
O=C(NCC1CC1)c1ccc2oc(-c3ccncc3)nc2c1,·,–,–,–,·
Cc1ccc(-n2nc(C(C)(C)C)cc2NC(=O)Nc2cc(COc3cccnc3)[nH]n2)cc1,·,·,–,·,·
Cc1cc(Cl)ccc1NC(=O)N1C[C@H](c2nc(-c3cccnc3)no2)[C@@H](C)C1,–,–,–,45µM,–
Cn1cc(CN(Cc2c(C(=O)N3CCCC3)nc3sccn23)C2CC2)cn1,–,–,–,–,–
O=C(c1ccccc1)N1CCC2(C1)C(=O)N(Cc1ccccc1)c1ccccc12 (centres undefined),–,?,–,?,–
C[S+](=O)([O-])CCn1ncc2cc(OCc3cccc(-c4ccoc4)c3)ccc21,?,?,–,71µM,?
c1ccc(Oc2cc3c(cn2)NCCN(Cc2cnc[nH]2)C3)cc1,–,–,–,?,–
Cc1ccc([S+](=O)([O-])NC2CCN(Cc3cccc(-c4cccc(C)c4)c3)CC2)cc1,·,16µM,–,25µM,·
Cc1cccc(CN2CCCOCCNC(=O)CC2)c1,–,–,–,–,–
Cc1noc(C)c1-c1cc2c(cc(C)n2C)c(-c2ccccc2)n1,–,50µM,?,?,–
CCCOC(=O)N1CCC(C(=O)Nc2cccc(-c3cccc(F)c3)c2)CC1,–,?,–,44.7µM,?
Cc1cccc(S(=O)(=O)N2CCCC(Cn3c(C)nc4cccnc43)C2)c1 (centres undefined),–,?,–,?,–
COc1ccc2nc(C[C@@H]3C[C@@H](C(C)C)[C@H](CNC4CCCCC4)C=C3C)[nH]c2c1,–,22µM,–,28µM,–
Cn1ccnc1CNC[C@H]1Cn2c(-c3ccccc3)cnc2CO1,–,–,–,–,–
COc1ccccc1C(=O)N1CCN(Cc2ccccc2-c2ccc(C)c(Cl)c2)CC1,·,35µM,–,?,·
COc1ccccc1N1CCCc2ncc(C(=O)N3CCCC[C@@H]3Cc3ccccc3)cc21,–,?,–,?,–
SMILES,FLuc inh,3T3 cytotox,GPT2 inhibitor,HEK cytotox,hNpr1 antagonist
O=C(NCC1CN(Cc2cccc(O)c2)CC12CN(c1ccccc1)C2)c1ccccc1 (centres undefined),–,28µM,–,?,–
O=C(Nc1cccc(Cl)c1)c1cnc2c(c1)N([S+](=O)([O-])c1cccnc1)CCC2,–,?,?,100µM,–
CCCN(C)c1nccnc1OC1CCN(C(=O)Cc2ccccc2OC)C1 (centres undefined),35µM,?,–,?,–
Cc1ccccc1-n1ncc(C(C)NC(=O)c2ccsc2)c1C (centres undefined),?,–,–,?,–
CC(C)c1ccccc1OCC(=O)c1ccc2c(c1)N(CC(=O)N1CCCC1)C(=O)CO2,–,–,–,40µM,–
CNC(C)c1ccccn1 (centres undefined),·,–,–,–,·
COc1ccccc1-c1ccc(C(=O)N2CCC(C(=O)NCc3cccc(Cl)c3)CC2)cc1,·,?,–,20µM,·
COCCNc1ncc(-c2cccc(OC)c2)c2c1OCC2,18µM,?,?,?,–
Cc1nn(-c2ccccc2)c2c1C(C)N(CC1CN(C(=O)c3ccccc3Cl)C1)C2=O (centres undefined),·,?,·,50µM,·
O=C(Nc1cccc(-c2nnc3n2CCCC3)c1)c1ccccc1F,–,?,–,–,–
O=C(NC1CC1)c1ccccc1OC1CN(Cc2ccncc2)C1,–,–,–,?,–
O=C(c1ccc(Cl)nc1)N1CCCC(C(=O)N2CCC(c3ccccc3)CC2)C1 (centres undefined),·,–,–,–,·
CN1C[C@@H](NC(=O)c2cccs2)C[C@H]1c1nc(-c2ccc(F)cc2)no1,–,?,–,89µM,–
CCN1CCN(Cc2ccc(NC(=O)Nc3ccc(Oc4cc(NC)ncn4)cc3)cc2C(F)(F)F)CC1,·,·,–,·,·
CN(CC1CCOCC1)C(=O)Nc1cccc(Br)c1,–,–,–,–,–
Cc1ccc(-c2ncc(C(=O)Nc3cccc(F)c3C)c(-c3ccncc3)n2)cc1,–,–,–,–,–
Cc1cc(CNC(=O)[C@@H]2CCC[C@@H](N(C)C)CN(C)C(=O)C2)no1,–,–,–,–,–
Cc1ccc(-c2cc(N3CCCN(C(=O)c4cccc(N(C)C)c4)CC3)n[nH]2)cc1C,?,40µM,?,?,?
c1ccc(C2=NOC3(CCN(Cc4c[nH]c5ccccc45)CC3)C2)cc1,·,?,–,45µM,·
CCn1ccnc1CN(C)Cc1cn(C)nc1-c1ccc(Oc2ccccc2)cc1,–,?,–,40µM,–
